Assay results from PubChem BioAssay AID504332 (National Center for Advancing Translational Sciences (NCATS), 2011).
Where “and” joins values, the source holds several entries; their conditions need not be identical. Equal entries are not always repeated. Hit rate of the full screen: of about 350,000 compounds, about 31,000 (8.9%) were called active. About 15% were inconclusive and are not listed. This is one part of a sample in which actives are shown more often than they occur. Calls come from the whole dose curve; as a rule, active = well fitted inhibition curve with a large enough effect; inconclusive = small, poorly fitted or top-dose-only effect; inactive = no such curve, though single readings can be large or run the other way. Some structures have more than one record in an assay (separate samples or runs), and their calls can disagree.

biological target: Histone-lysine N-methyltransferase EHMT2 (Homo sapiens) (UniProt Q96KQ7); test: qHTS Assay for Inhibitors of Histone Lysine Methyltransferase G9a; conditions: G9a H3K9 monomethylation, AlphaScreen, 2 h; series mostly up to 59 µM; note: nearly all actives have a fitted effect of over 75% in size
Sequence (Q96KQ7 913-1193 limits assumed): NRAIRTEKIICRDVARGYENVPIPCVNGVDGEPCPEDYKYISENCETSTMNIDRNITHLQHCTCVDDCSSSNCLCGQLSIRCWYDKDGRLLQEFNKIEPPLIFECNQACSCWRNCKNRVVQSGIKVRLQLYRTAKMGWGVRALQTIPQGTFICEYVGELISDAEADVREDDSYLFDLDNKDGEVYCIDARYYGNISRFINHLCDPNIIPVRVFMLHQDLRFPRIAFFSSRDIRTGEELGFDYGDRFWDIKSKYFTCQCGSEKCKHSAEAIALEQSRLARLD
Summary of the method: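 AlphaScreen read-out: biotin-H3K9 peptide (500 nM) methylation by 20 nM enzyme with 20 uM SAM, 2 h at room temperature after 15 min compound preincubation; anti-monomethyl H3K9 antibody plus donor/acceptor beads, 10 min dark.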
% is set by controls: 0 for no effect and ±100 for the full control effect; potency is the fitted concentration of half-maximal effect.

activity, negative = inhibition, inactive:
COc1ccc(-n2cnnc2SCC(=O)Nc2cccc([N+](=O)[O-])c2)cc1 -3.5% [at 102 µM]
COc1ccc(NC(=O)CC2SC(N3CCCCC3)=NC2=O)cc1OC (stereo unspecified) 29.8% [at 12.7 µM]
CCOc1ccc(C(=O)CCC(=O)NC2=NCCS2)cc1 2.24% [at 0.501 µM]
COCc1nnc(NC(=O)CS(=O)(=O)Cc2ccccc2)s1 -27% [at 12.7 µM]
Cc1cccc(NS(=O)(=O)c2cccc(C(=O)NNC(=O)c3ccccc3O)c2)c1 56.9% [at 12.7 µM]
COc1ccc(CCNC(=O)COC(=O)c2cc(=O)c3ccccc3o2)cc1 21.3% [at 12.7 µM]
CCOC(=O)C1CCN(S(=O)(=O)c2ccc3c(c2)N(C(C)=O)CCO3)CC1 -0.322% [at 102 µM]
CCc1cccc(C)c1NC(=O)COC(=O)CNC(=O)c1cccs1 -30.4% [at 102 µM]
Cc1cccc(OCCC(=O)OCc2csc(CC(=O)Nc3ccccc3C)n2)c1 -6.68% [at 12.7 µM]
C=CCn1c(SCC(=O)NC(=O)Cc2ccccc2)nc2ccccc2c1=O 24.2% [at 12.7 µM]
Cc1noc(C)c1C(=O)NCC1COc2ccccc2O1 (stereo unspecified) -3.43% [at 2.33 µM]
CC(=O)N1CCN(C(=O)c2cc(-c3ccc(C)o3)nc3ccccc23)CC1 -3.86% [at 0.501 µM]
CSCCC(NC(=O)c1ccco1)C(=O)NCCc1ccc(F)cc1 (stereo unspecified) 40.1% [at 12.7 µM]
CCOC(=O)c1c(-c2ccc(-c3ccccc3)cc2)csc1NC(=O)CCC(=O)O -35% [at 102 µM]

Potency, inactive and 44.7 µM (active):
COc1ccc(C2CC(=O)Oc3ccc(C(C)(C)C)cc32)cc1 (stereo unspecified)

Potency, active:
CCS(=O)(=O)N1Cc2ccccc2CC1C(=O)Nc1nc2ccc(F)cc2s1 (stereo unspecified) 31.6 µM
COc1ccc2c(c1)C(C)=CC(C)(C)N2C(=O)CNCc1ccc2c(c1)OCO2 28.2 µM
CCOC(=O)CSc1ccccn1 39.8 µM
O=C(Nc1nc2c(s1)CCCC2)c1ccccc1F 12.6 µM
CCN(CC)c1ccc2oc(=O)c(C)nc2c1 11.2 µM
CCc1ccc(Nc2nnc(SCC(=O)c3ccc4c(c3)NC(=O)CO4)s2)cc1 15.8 µM
CCCC(=O)N1CCc2[nH]c3ccccc3c2C1 39.8 µM
CCN(CCCNC(=O)CSc1cc(=O)n(C)c2cc(Cl)ccc12)c1cccc(C)c1 17.8 µM
COc1ccc(-c2nn3c(-c4ccccc4)nnc3s2)cc1OC 35.5 µM
CC(C)(C)c1cc(CN2CCN(CCC#N)CC2)cc(C(C)(C)C)c1O 17.8 µM
Oc1cc(O)c2c(c1)OC(c1ccc(O)c(O)c1)C(O)C2 (stereo unspecified) 2.51 µM
O=C(CSc1ccc(-c2ccccc2)nn1)NCC1CCCO1 (stereo unspecified) 44.7 µM
CC(C)c1ccc(NC(=O)c2cc(S(=O)(=O)N3CCc4ccccc4C3)ccc2F)cc1 25.1 µM
COc1ccc(C(C(O)C(=O)c2c[nH]c3ccccc23)N2CCN(c3ccccc3)CC2)cc1 (stereo unspecified) 25.1 µM
C/C(=N\OC(=O)c1ccccc1)c1c(C)nc2cc(C)ccn12 50.1 µM
COc1ccc(Nc2nc(-c3cccnc3)nc3ccccc23)cn1 35.5 µM
CCCS(=O)(=O)Nc1c(C(=O)O)[nH]c2ccccc12 39.8 µM

Potency, inactive:
COc1ccc(-c2nc3ccccc3n2CCC(C)C)cc1OC
CCc1ccc(-n2nnc(-c3nc(-c4ccccc4)no3)c2C)cc1
CCn1c(SCC(=O)Nc2ccc3c(c2)OCCO3)nnc1C(C)C
N#C/C(=C\c1cccc(F)c1)c1nc(-c2cc3c(ccc4ccccc43)oc2=O)cs1
CN(Cc1ccccc1)C(=O)CSc1nc2ccccc2[nH]1
COc1ccc(N2C(=O)C3CCCN3C2c2cccs2)cc1 (stereo unspecified)
CCOC(=O)CN(Cc1ccc(OC)c(OC)c1)S(=O)(=O)c1ccc(OC)cc1
Cc1ccc(C(=O)NCCSc2c(C)[nH]c3ccccc23)cc1C
COc1ccccc1N(C)S(=O)(=O)c1ccc(Cl)c(C(=O)Nc2ccncc2)c1
CC(=O)c1cccc(NC(=O)CSc2nc3c(c(=O)[nH]2)CCC3)c1
CNc1nnc(-c2ccco2)s1
O=C(Nc1ccc2nc(SCC(=O)N3CCCc4ccccc43)sc2c1)c1ccc(Cl)cc1
Cc1cc(C)cc(NC(=O)Cn2c(=O)c3ccccc3n3nncc23)c1
C/C(=N\NC(=O)Cc1ccc(Cl)cc1)c1ccccn1
Cc1ccc(Cn2c(=O)n(-c3ccc(C)cc3)c(=O)c3c2c2cc(C)ccc2n3C)cc1
CN1CCN(C(CNC(=O)c2ccccc2F)c2ccc3c(c2)OCO3)CC1 (stereo unspecified)
COc1ccc(S(=O)(=O)NCc2cccnc2)cc1NC(=O)c1ccc(C)cc1
Cn1nnc2c(N3CCN(c4ccccc4)CC3)ncnc21
CCc1ccccc1N1C(=O)C2C3CC(=O)C(c4ccccc43)C2C1=O (stereo unspecified)
CSc1ccc(C2C(C(=O)Nc3ccccc3)=C(C)Nc3nc4ccccc4n32)cc1 (stereo unspecified)
CC1(C)CC(CCC(=O)Nc2ccccc2Cl)C(=O)O1 (stereo unspecified)
CCC(CC)C(=O)N1CCN(c2cccc(C)c2C)CC1
O=C1OC(C(=O)Nc2cccc(Br)c2)Cc2ccccc21 (stereo unspecified)
CC(=O)c1c(C)n(-c2ccc(C)cc2)c2ccc(O)cc12
CCC1C(=O)c2ccccc2N(C)C1=O (stereo unspecified)
COc1ccc(N2C(=O)CNC2=S)cc1
CCS(=O)(=O)c1nc(S(=O)(=O)c2ccc(C)cc2)c(NCc2ccc(Cl)cc2)s1
CCCCN(CC)C(=O)c1ccc2c(c1)OCO2
Cc1cc(OCC(=O)Nc2ncn[nH]2)c(C)c(C)c1Br
COc1cccc(-c2nnc(SCC(=O)N3CCC(C)CC3)o2)c1
COc1ccc(S(=O)(=O)n2nc(C)c(S(=O)(=O)N3CCCCCC3)c2C)cc1
COc1ccc(NC(=O)CS(=O)(=O)c2ccccc2)cc1
Cc1nc(SCC(=O)Nc2ccc(C(=O)O)cc2)n[nH]1
CCOc1ccccc1C(=O)NC1(C(F)(F)F)C(=O)Nc2c1c(=O)[nH]c(=O)n2-c1ccc(F)cc1 (stereo unspecified)
CCOC(=O)c1c(NC(=O)CCC(=O)NCc2ccco2)sc2c1CCCC2
Cc1ccc(OC(=O)c2cncc(Br)c2)c(C)c1
O=C1CC(c2nnc(Cc3ccc(Cl)cc3)o2)CN1c1ccccc1 (stereo unspecified)
COc1ccc(CCNC(=O)CN(C)S(=O)(=O)c2ccc3nc(C)sc3c2)cc1OC
C/C(Cc1ccccc1)=N\NC(=O)CNC(=O)c1cccc(Br)c1
COC(=O)C1(C)NC(c2ccc(F)cc2)C2C(=O)N(c3ccccc3)C(=O)C21 (stereo unspecified)
Nc1nc(-c2ccccc2)cc(-c2ccccc2)n1
CN(CC(=O)Nc1cccc(F)c1)C(=O)C1=COCCO1
Cc1ccc(S(=O)(=O)NCC(=O)OCC(=O)N2CCc3ccccc32)cc1
Cc1c(C)n2c(SCC(=O)N3CCCC3)nnc2[nH]c1=O
COc1cccc(CNC(=O)c2ccc3c(c2)sc2nc(-c4cccc(OC)c4)cn23)c1
COc1ccc(CNC(=O)Cn2nnc(-c3ccc(S(C)(=O)=O)cc3)n2)cc1
COc1cc(Cl)ccc1Nc1ncc(C(=O)N2CCN(c3ccccc3OC)CC2)c2ccccc12
CC(=O)c1c(C)[nH]c(C(=O)OCC(=O)Nc2cc(S(=O)(=O)N3CCCCC3)ccc2C)c1C
O=C(Cc1ccccc1)NNC1CC(=O)N(c2ccc(Br)cc2)C1=O (stereo unspecified)
O=C(c1cccc([N+](=O)[O-])c1)N1CCN(Cc2ccccc2)CC1
COc1ccc(NC(=O)CCc2nnc3n(CC(C)C)c(=O)c4ccccc4n23)cc1OC
O=C(Nc1nnc(S(=O)(=O)N2CCOCC2)s1)c1cccc(Br)c1
O=C(COc1ccccc1F)NNC(=O)c1ccc(N2CCCCC2)c([N+](=O)[O-])c1
Cc1ccc(C)c(NC(=O)c2ccc3nccnc3c2)c1
Cc1cc(=O)c2cc(C(=O)Nc3cccc(C)c3C)ccc2[nH]1
Cc1cccc(-n2c(=O)c3c(c4cc(C)ccc4n3C)n(CC(=O)Nc3ccccc3Cl)c2=O)c1
COc1ccccc1N1CCN(C(=O)C2CCN(S(=O)(=O)c3c(C)noc3/C=C/c3ccc(C)cc3)CC2)CC1
CCc1c(C)nc(N)n2c(SCC(=O)NC3CCCCC3)nnc12
Cc1ccccc1NC(=O)C(C)OC(=O)CCC(=O)N(CC(C)C)c1c(N)n(CC(C)C)c(=O)[nH]c1=O (stereo unspecified)
CCN(/N=C/c1ccccc1)c1cc(=O)n(C)c(=O)[nH]1
O=C(CCC(=O)N1CCN(S(=O)(=O)c2ccccc2)CC1)NC1CCCc2ccccc21 (stereo unspecified)
CCn1c(=O)c(=O)[nH]c2c(=O)oc3ccc(S(=O)(=O)Nc4ccc(OC)cc4)cc3c21
O=C(NC(=S)Nc1ccccc1N1CCCCC1)c1ccc(F)cc1
CC(C)NC(=O)NC(=O)COC(=O)c1ccc(NC(=O)CC#N)cc1
